From PubChem BioAssay
Inconclusive results are not listed. The source made the active and inactive calls.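 Rule for the calls, unless noted: active = cell viability at or below a set limit in both duplicate runs, the limit being the all-compound median minus 4 SD (cut at about 23% in these data, passing the limit was not always enough); inconclusive = no clear call, values can overlap the other calls; inactive = the rest.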

Tests used:
[1] = reducers of endogenous Her2 protein level, primary screen, SKBR3 breast tumor cells, AlphaScreen, ATP viability (AID 461;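 active = Her2 level under about 52% in both replicate screens, with viability over 70% of control, limit read from the data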;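 for Her2 level: lower value means less Her2 protein in the cells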;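 for viability: percent of carrier control wells set as 100% viability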); settings: 18-24 h, measured here: SKBR3 viability, ATP luminescence, at 10 µM
[2] = molecular target: Receptor tyrosine-protein kinase erbB-2 (Homo sapiens) (UniProt P04626); assay: as above; settings: 18-24 h, at 10 µM, stronger effect = lower value
Receptor tyrosine-protein kinase erbB-2 (Homo sapiens), sequence (P04626 whole entry, looked up): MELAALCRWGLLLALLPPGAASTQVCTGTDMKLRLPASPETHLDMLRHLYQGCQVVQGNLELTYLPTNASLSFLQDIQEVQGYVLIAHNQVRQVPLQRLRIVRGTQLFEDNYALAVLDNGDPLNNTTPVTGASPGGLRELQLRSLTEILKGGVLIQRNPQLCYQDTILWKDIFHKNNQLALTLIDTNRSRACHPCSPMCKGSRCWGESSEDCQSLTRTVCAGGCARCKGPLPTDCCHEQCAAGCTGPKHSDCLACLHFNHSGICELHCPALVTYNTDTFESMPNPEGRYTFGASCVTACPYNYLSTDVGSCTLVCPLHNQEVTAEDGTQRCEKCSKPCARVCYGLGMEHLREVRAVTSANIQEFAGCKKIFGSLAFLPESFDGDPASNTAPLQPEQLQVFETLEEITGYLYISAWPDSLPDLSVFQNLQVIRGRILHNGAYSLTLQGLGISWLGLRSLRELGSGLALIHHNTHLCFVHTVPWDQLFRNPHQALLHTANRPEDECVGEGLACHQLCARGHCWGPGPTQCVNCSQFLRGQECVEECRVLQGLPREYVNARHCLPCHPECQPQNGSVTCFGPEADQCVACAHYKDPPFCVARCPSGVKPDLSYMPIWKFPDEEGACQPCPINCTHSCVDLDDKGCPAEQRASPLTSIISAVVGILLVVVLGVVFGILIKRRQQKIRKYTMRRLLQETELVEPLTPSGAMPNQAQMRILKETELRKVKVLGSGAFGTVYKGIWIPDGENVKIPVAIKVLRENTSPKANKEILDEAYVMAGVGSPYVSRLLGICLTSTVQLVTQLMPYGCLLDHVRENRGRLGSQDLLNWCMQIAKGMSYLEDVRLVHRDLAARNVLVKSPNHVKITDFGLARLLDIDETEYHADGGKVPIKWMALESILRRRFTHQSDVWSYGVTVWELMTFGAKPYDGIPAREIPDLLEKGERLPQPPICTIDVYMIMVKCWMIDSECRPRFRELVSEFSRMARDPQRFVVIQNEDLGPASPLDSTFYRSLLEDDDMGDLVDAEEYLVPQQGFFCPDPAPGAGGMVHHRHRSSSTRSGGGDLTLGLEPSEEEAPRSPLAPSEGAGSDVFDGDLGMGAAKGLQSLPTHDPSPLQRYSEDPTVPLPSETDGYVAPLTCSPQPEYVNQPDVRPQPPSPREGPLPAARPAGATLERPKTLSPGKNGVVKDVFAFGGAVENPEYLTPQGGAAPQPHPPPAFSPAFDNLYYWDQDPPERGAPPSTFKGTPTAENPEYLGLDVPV

[3] = SK-BR-3 cell growth inhibitors, pilot screen, 24 h, human (AID 572;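 active = viability at or below 10% of carrier control in both of two separate runs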;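 note: compound exposure lasted between 18 and 24 h rather than exactly 24 h; 100% = carrier-treated control wells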); settings: SK-BR-3 viability, CellTiter-Glo luminescence, at 10 µM, stronger effect = lower value
[4] = growth inhibitors of H69AR lung tumor, primary screen, human, duplicate replicates (AID 580;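 active = viability at or under a set limit in both replicates, limit being median viability minus 3 SD, cut at about 48% in these data, passing the limit was not always enough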;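 note: 100% = mean luminescence of untreated wells and 0% = no signal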); settings: H69AR lung tumor cells viability, ATP luminescence, 72 h; at 10 µM; stronger effect = lower value
[5] = reversal of MRP1-mediated doxorubicin resistance, pilot screen, H69AR cells, doxorubicin co-treatment (AID 601;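 active = viability loss from added drug above about 55%, and viability with drug at most 40%, in both replicates, limit read from the data, passing the limit was not always enough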); settings: CellTiter-Glo, 72 h, at 10 µM; for differential viability (reversal): stronger effect = higher value
[6] = 384-well plate pilot, post-Golgi transport modulator project, inhibition of yeast transport mutant growth (AID 636; in the data active = inhibition above about 31%); settings: absorbance 615 nm, about 18 h, stronger effect = higher value
[7] = growth suppression of yeast trafficking mutant, preliminary HTS, modulators of trafficking downstream of Golgi apparatus project, 1536-format plate, OD 615 nm (AID 637; in the data active = inhibition above about 30%); settings: yeast transport mutant growth, absorbance 615 nm, 18 h; stronger effect = higher value
[8] = OD615 S. cerevisiae growth inhibition, permissive medium, pilot counter-assay, permissive growth control for S. cerevisiae lifespan shortening project (AID 705;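 active = growth inhibition above 25% in both replicates, a cutoff set 3 SD above the mean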); settings: OD615, 24 h, at 10 µM, stronger effect = higher value
[9] = Restrictive medium S. cerevisiae growth inhibition, OD615, pilot screen of yeast lifespan reduction project, restrictive growth control (AID 706;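 active = growth inhibition above a set limit, 3 SD over mean compound inhibition, in both replicates, cut at about 43% in these data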;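 note: modified DeaD lifespan yeast strain shifted to restrictive glucose medium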); settings: OD615, 48 h, at 10 µM, stronger effect = higher value
[10] = viability gain of MRP-1-high H69AR cells under doxorubicin, pilot screen, MRP-1 activator project, CellTiter-Glo, duplicate (AID 807;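 active = viability increase at or above a cutoff of the median across tested compounds plus 3 SD, cut at about 8.5% in these data, passing the limit was not always enough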;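 note: compound pretreatment 18-22 h then 72 h combined with doxorubicin; 0% = doxorubicin alone and 100% = vehicle without doxorubicin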); settings: H69AR viability with doxorubicin, CellTiter-Glo luminescence; at 10 µM; stronger effect = higher value
[11] = growth suppression of beta-catenin knockout HCT116, pilot screen, human colon tumor cells (AID 823); settings: CellTiter-Glo, 60 h, at 10 µM, stronger effect = lower value;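 note: 0% = wells killed by 20 µM Hyamine and 100% = untreated DMSO cell wells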
[12] = growth suppression of PTEN-deleted HCT116, pilot screen, cell-based, HCT116 clonal line, CellTiter-Glo (AID 824;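 active = viability at or below 27.92% in each of two runs, the all-compound median minus 4 SD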;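 note: 0% = 20 µM Hyamine control and 100% = vehicle cell control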); settings: 60 h, at 10 µM, stronger effect = lower value
[13] = inhibitors of the yeast RAM network, pilot screen, dse1pr::URA3 reporter, 5-FOA selection (AID 869;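 active = inhibition over a set limit, the all-compound mean plus 3 SD, in both replicate runs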;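 note: 0% = DMSO wells with no growth and 100% = 10 µM 1-NA-PP1 with full growth; RAM network block rescues cells from 5-FOA so hits raise OD615 growth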); settings: S. cerevisiae dse1pr::URA3 5-FOA growth, OD615, 2 d; at 10 µM; stronger effect = higher value; strain carries analog-sensitive mutant Cbk1 kinase
[14] = RAM signaling pathway blockade in yeast – S. cerevisiae, Pdr1DBD-CYC8 efflux-inhibited sensitized strain, primary screen (AID 1298;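 active = RAM network inhibition above 8.4% in each of two replicates, 3 SD over the compound average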;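 note: 0% = DMSO untreated cells without growth and 100% = 10 µM 1-NA-PP1 full growth; higher means more yeast growth rescued from 5-FOA killing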); settings: S. cerevisiae cbk1-as DSE1-URA3 strain, 5-FOA growth OD615, 2 d; at 50 µM; stronger effect = higher value
[15] = HUVEC growth inhibition – cell-based, human, primary screen (AID 575;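 active = viability at or below 30% in both replicate assays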;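 note: 100% = median of untreated cell wells with 0.1% DMSO on each plate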); settings: HUVEC proliferation, CellTiter-Glo luminescence, 72 h; at 10 µM; stronger effect = lower value
[16] = H69AR cells + 2 uM doxorubicin, measured here: viability with 2 uM doxorubicin, stronger effect = lower value
[17] = H69AR cells, compound alone cytotoxicity

## Cc1ccc(C)c(N2CCN(CCCNC(=O)Cn3cc4c(n3)CCC(C)C4)CC2)c1 (stereo unspecified)
[1]
  viability: 90.5%
[2]
  Her2 level: 78% (inactive)
[3]
  viability: 90.5% (inactive)
[4]
  viability: 26.6% (active)
[5]; H69AR cells + 2 uM doxorubicin
  differential viability (reversal): -20.3% (inactive)
[5]; [16]
  viability: 46.9%
[5]; [17]
  viability: 26.6%
[6]
  inhibition: -1.54% (inactive)
[7]
  inhibition: -2.83% (inactive)
[8]
  growth inhibition: 6.12% (inactive)
[9]
  growth inhibition: 10.4% (inactive)
[10]
  viability increase: -6.04% (inactive)
[11]
  viability: 1.61% (active)
[12]
  viability: 2.81% (active)
[13]
  inhibition: 1.44% (inactive)
[14]
  RAM network inhibition: 0.11% (inactive)

## CCOC(=O)c1ccc(N=c2sc(C(=O)OC)cc(=O)n2Cc2ccco2)cc1
[1]
  viability: 110%
[2]
  Her2 level: -1.5% (active)
[3]
  viability: 110% (inactive)
[4]
  viability: 1.51% (active)
[5]; H69AR cells + 2 uM doxorubicin
  differential viability (reversal): 0.27% (inactive)
[5]; [16]
  viability: 1.24%
[5]; [17]
  viability: 1.51%
[6]
  inhibition: -3.21% (inactive)
[7]
  inhibition: -1.33% (inactive)
[8]
  growth inhibition: -11.7% (inactive)
[9]
  growth inhibition: -2.14% (inactive)
[10]
  viability increase: -8.48% (inactive)
[11]
  viability: 5.04% (active)
[12]
  viability: 1.63% (active)
[13]
  inhibition: 1.42% (inactive)
[14]
  RAM network inhibition: 7.3% (inactive)

## CC(=O)n1cc(-c2ccncc2)c2ccccc21
[1]
  viability: 94%
[2]
  Her2 level: 108% (inactive)
[3]
  viability: 94% (inactive)
[4]
  viability: 85.3% (inactive)
[5]; H69AR cells + 2 uM doxorubicin
  differential viability (reversal): 6.14% (inactive)
[5]; [16]
  viability: 79.2%
[5]; [17]
  viability: 85.3%
[6]
  inhibition: -7.2% (inactive)
[7]
  inhibition: -3% (inactive)
[8]
  growth inhibition: -5.77% (inactive)
[9]
  growth inhibition: -1.47% (inactive)
[10]
  viability increase: -3.7% (inactive)
[11]
  viability: 86.7% (inactive)
[12]
  viability: 82.6% (inactive)
[13]
  inhibition: 0.135% (inactive)
[14]
  RAM network inhibition: 0.27% (inactive)

## C/C=C/CSc1nc2c(c(=O)[nH]c(=O)n2C)n1Cc1ccc(C)cc1
[1]
  viability: 102%
[2]
  Her2 level: 98.5% (inactive)
[3]
  viability: 102% (inactive)
[4]
  viability: 35.5% (active)
[5]; H69AR cells + 2 uM doxorubicin
  differential viability (reversal): -22.7% (inactive)
[5]; [16]
  viability: 58.2%
[5]; [17]
  viability: 35.5%
[6]
  inhibition: -1.6% (inactive)
[7]
  inhibition: -0.49% (inactive)
[8]
  growth inhibition: 0.005% (inactive)
[9]
  growth inhibition: 1.29% (inactive)
[10]
  viability increase: -4.39% (inactive)
[11]
  viability: 84.4% (inactive)
[12]
  viability: 69.3% (inactive)
[13]
  inhibition: 1.98% (inactive)
[14]
  RAM network inhibition: 2.77% (inactive)

## CCOc1ccc(NS(=O)(=O)c2cc(Cl)ccc2OC)cc1
[3]
  viability: 102% (inactive)
[15]
  viability: 91% (inactive)
[4]
  viability: 70.8% (inactive)
[5]; H69AR cells + 2 uM doxorubicin
  differential viability (reversal): -22.1% (inactive)
[5]; [16]
  viability: 92.9%
[5]; [17]
  viability: 70.8%
[6]
  inhibition: -6.93% (inactive)
[7]
  inhibition: -5.09% (inactive)
[8]
  growth inhibition: -10.7% (inactive)
[9]
  growth inhibition: -13.3% (inactive)
[10]
  viability increase: -2.64% (inactive)
[11]
  viability: 75.1% (inactive)
[12]
  viability: 76.2% (inactive)
[13]
  inhibition: 0.335% (inactive)
[14]
  RAM network inhibition: 0.17% (inactive)

## O=C(Nc1nc(-c2ccncc2)cs1)C1COc2ccccc2O1 (stereo unspecified)
[1]
  viability: 83.5%
[2]
  Her2 level: 99.5% (inactive)
[3]
  viability: 83.5% (inactive)
[15]
  viability: 67.2% (inactive)
[5]; H69AR cells + 2 uM doxorubicin
  differential viability (reversal): 4.21% (inactive)
[5]; [16]
  viability: 60.6%
[5]; [17]
  viability: 64.8%
[6]
  inhibition: 0.51% (inactive)
[7]
  inhibition: -8% (inactive)
[9]
  growth inhibition: 33.5% (inactive)
[10]
  viability increase: -5.71% (inactive)
[11]
  viability: 85.3% (inactive)
[12]
  viability: 83.9% (inactive)
[13]
  inhibition: 0.095% (inactive)
[14]
  RAM network inhibition: 7.12% (inactive)

## COc1ccc(N2CCN(C(=O)CSc3ccccc3)CC2)cc1
[3]
  viability: 113% (inactive)
[15]
  viability: 103% (inactive)
[4]
  viability: 95.5% (inactive)
[5]; H69AR cells + 2 uM doxorubicin
  differential viability (reversal): 12.5% (inactive)
[5]; [16]
  viability: 83%
[5]; [17]
  viability: 95.5%
[6]
  inhibition: -8.13% (inactive)
[7]
  inhibition: -2.18% (inactive)
[8]
  growth inhibition: 3.53% (inactive)
[9]
  growth inhibition: 11.6% (inactive)
[10]
  viability increase: -3.92% (inactive)
[11]
  viability: 93.2% (inactive)
[12]
  viability: 85.9% (inactive)
[13]
  inhibition: 1.16% (inactive)
[14]
  RAM network inhibition: 3.22% (inactive)

## O=C(CSc1nnnn1-c1ccccc1)Nc1ccc(Cl)cc1
[3]
  viability: 100% (inactive)
[15]
  viability: 99.1% (inactive)
[4]
  viability: 89.7% (inactive)
[5]; H69AR cells + 2 uM doxorubicin
  differential viability (reversal): 6.46% (inactive)
[5]; [16]
  viability: 83.2%
[5]; [17]
  viability: 89.7%
[6]
  inhibition: 2.13% (inactive)
[7]
  inhibition: 6% (inactive)
[8]
  growth inhibition: -4.88% (inactive)
[9]
  growth inhibition: 4.24% (inactive)
[10]
  viability increase: -3.86% (inactive)
[11]
  viability: 74% (inactive)
[12]
  viability: 76.8% (inactive)
[13]
  inhibition: 3.12% (inactive)
[14]
  RAM network inhibition: 2.55% (inactive)

## Cc1ccc(C2c3c(oc4ccccc4c3=O)C(=O)N2c2nnc(C(C)C)s2)o1 (stereo unspecified)
[1]
  viability: 84%
[2]
  Her2 level: 61% (inactive)
[3]
  viability: 84% (inactive)
[4]
  viability: 11.2% (active)
[5]; H69AR cells + 2 uM doxorubicin
  differential viability (reversal): -3.47% (inactive)
[5]; [16]
  viability: 14.7%
[5]; [17]
  viability: 11.2%
[6]
  inhibition: -5.2% (inactive)
[7]
  inhibition: 3.17% (inactive)
[8]
  growth inhibition: -13.3% (inactive)
[9]
  growth inhibition: -9.87% (inactive)
[10]
  viability increase: -3.23% (inactive)
[11]
  viability: 104% (inactive)
[12]
  viability: 98.1% (inactive)
[13]
  inhibition: 0.83% (inactive)
[14]
  RAM network inhibition: 1.85% (inactive)

## Cn1c(=O)oc2cc(S(=O)(=O)N3CCN(c4ccccn4)CC3)ccc21
[1]
  viability: 88.5%
[2]
  Her2 level: 91.5% (inactive)
[3]
  viability: 88.5% (inactive)
[4]
  viability: 73.8% (inactive)
[5]; H69AR cells + 2 uM doxorubicin
  differential viability (reversal): 0.275% (inactive)
[5]; [16]
  viability: 73.5%
[5]; [17]
  viability: 73.8%
[6]
  inhibition: 0.26% (inactive)
[7]
  inhibition: -3.67% (inactive)
[8]
  growth inhibition: -8.03% (inactive)
[9]
  growth inhibition: -3.75% (inactive)
[10]
  viability increase: -5.33% (inactive)
[11]
  viability: 66% (inactive)
[12]
  viability: 69.4% (inactive)
[13]
  inhibition: 1.97% (inactive)
[14]
  RAM network inhibition: 5.16% (inactive)
